{"source": "the supplement of paper PMC8728848", "binders": {"B1": {"name": "RbmA (Vibrio cholerae), A0A2H4NFB8 (protein)", "chain": "MSNFKGSIMNKRHYYLASCLALLFSTASYAEVDCELQPVIEANLSLNQNQLASNGGYISSQLGIRNESCETVKFKYWLSIKGPEGIYFPAKAVVGVDTAQQESDALTDGRMLNVTRGFWVPEYMADGKYTVSLQVVAENGEVFKANQEFVKGGDLNSLPELNGLTIDIKNQFGINSVESTGGFVPFTIDLNNGREGEAKVEFWMTAVGPDGLIIPVHSREKWMIIAGNTFSKVRGINFDKSYPAGEYTINAQVVDIVSGERVEQLMTVVKK"}}, "experiment_in_all_cases": "glycan array binding signal (z-score within array); higher = stronger binding", "conditions_in_all_cases": "glycan notation: IUPAC condensed, linker removed", "key": {"[1]": {"target": "Fuc(a1-2)Gal", "in_short": "(§1)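 The Consortium for Functional Glycomics database supplied 3228 glycan arrays, of which those lacking an available protein sequence were dropped. The binding signal, a within-array Z-score, was averaged across arrays of the same protein sequence and across linkers. Negative scores can be read as non-binding.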"}, "[2]": {"target": "Fuc(a1-2)Gal(b1-4)GlcNAc(b1-2)Man(a1-3)[Fuc(a1-2)Gal(b1-4)GlcNAc(b1-2)Man(a1-6)]Man(b1-4)GlcNAc(b1-4)GlcNAc", "in_short": "as §1"}, "[3]": {"target": "Fuc(a1-2)[Gal(a1-3)]Gal(b1-3)GlcNAc", "in_short": "as §1"}, "[4]": {"target": "Fuc(a1-2)[Gal(a1-3)]Gal(b1-4)GlcNAc", "in_short": "as §1"}, "[5]": {"target": "Fuc(a1-2)[GalNAc(a1-3)]Gal", "in_short": "as §1"}, "[6]": {"target": "Fuc(a1-2)[GalNAc(a1-3)]Gal(b1-4)GlcNAc(b1-2)Man", "in_short": "as §1"}, "[7]": {"target": "Fuc(a1-2)[GalNAc(a1-3)]Gal(b1-4)GlcNAc(b1-2)Man(a1-3)[Fuc(a1-2)[GalNAc(a1-3)]Gal(b1-4)GlcNAc(b1-2)Man(a1-6)]Man(b1-4)GlcNAc(b1-4)GlcNAc", "in_short": "as §1"}, "[8]": {"target": "Fuc(a1-2)[GalNAc(a1-3)]Gal(b1-4)GlcNAc(b1-3)GalNAc", "in_short": "as §1"}, "[9]": {"target": "Fuc(a1-3)GlcNAc", "in_short": "as §1"}, "[10]": {"target": "Fuc(a1-3)[Gal(b1-4)]GlcNAc(b1-2)Man", "in_short": "as §1"}, "[11]": {"target": "Fuc(a1-3)[GalNAc(b1-4)]GlcNAc", "in_short": "as §1"}, "[12]": {"target": "Gal(a1-3)Gal(b1-3)[Fuc(a1-4)]GlcNAc(b1-2)Man(a1-3)[Gal(a1-3)Gal(b1-3)[Fuc(a1-4)]GlcNAc(b1-2)Man(a1-6)]Man(b1-4)GlcNAc(b1-4)GlcNAc", "in_short": "as §1"}, "[13]": {"target": "Gal(a1-3)Gal(b1-4)[Fuc(a1-3)]GlcNAc(b1-2)Man(a1-3)[Gal(a1-3)Gal(b1-4)[Fuc(a1-3)]GlcNAc(b1-2)Man(a1-6)]Man(b1-4)GlcNAc(b1-4)GlcNAc", "in_short": "as §1"}, "[14]": {"target": "Gal(a1-4)Gal(b1-3)GlcNAc(b1-2)Man(a1-3)[Gal(a1-4)Gal(b1-3)GlcNAc(b1-2)Man(a1-6)]Man(b1-4)GlcNAc(b1-4)GlcNAc", "in_short": "as §1"}, "[15]": {"target": "Gal(a1-4)Gal(b1-4)GlcNAc(b1-3)Gal(b1-4)Glc", "in_short": "as §1"}, "[16]": {"target": "Gal(b1-2)Gal", "in_short": "as §1"}, "[17]": {"target": "Gal(b1-3)GalNAc(b1-4)Gal(b1-4)Glc", "in_short": "as §1"}, "[18]": {"target": "Gal(b1-3)GlcNAc(b1-2)[Gal(b1-3)GlcNAc(b1-6)]Man(a1-6)[Gal(b1-3)GlcNAc(b1-2)Man(a1-3)]Man(b1-4)GlcNAc(b1-4)GlcNAc", "in_short": "as §1"}, "[19]": {"target": "Gal(b1-3)GlcNAc6S", "in_short": "as §1"}, "[20]": {"target": "Gal(b1-4)GlcNAc(b1-2)Man(a1-3)[GlcNAc(b1-2)Man(a1-6)]Man(b1-4)GlcNAc(b1-4)GlcNAc", "in_short": "as §1"}, "[21]": {"target": "Gal(b1-4)GlcNAc(b1-3)Gal(b1-4)GlcNAc(b1-3)Gal(b1-4)GlcNAc(b1-3)Gal(b1-4)GlcNAc(b1-2)[Gal(b1-4)GlcNAc(b1-3)Gal(b1-4)GlcNAc(b1-3)Gal(b1-4)GlcNAc(b1-3)Gal(b1-4)GlcNAc(b1-6)]Man(a1-6)[Gal(b1-4)GlcNAc(b1-3)Gal(b1-4)GlcNAc(b1-3)Gal(b1-4)GlcNAc(b1-3)Gal(b1-4)GlcNAc(b1-2)Man(a1-3)]Man(b1-4)GlcNAc(b1-4)[Fuc(a1-6)]GlcNAc", "in_short": "as §1"}, "[22]": {"target": "Gal(b1-4)GlcNAc(b1-3)Gal(b1-4)GlcNAc(b1-3)Gal(b1-4)GlcNAc(b1-3)Gal(b1-4)GlcNAc(b1-3)Gal(b1-4)GlcNAc(b1-2)Man(a1-3)[Gal(b1-4)GlcNAc(b1-3)Gal(b1-4)GlcNAc(b1-3)Gal(b1-4)GlcNAc(b1-3)Gal(b1-4)GlcNAc(b1-3)Gal(b1-4)GlcNAc(b1-2)Man(a1-6)]Man(b1-4)GlcNAc(b1-4)GlcNAc", "in_short": "as §1"}, "[23]": {"target": "Gal(b1-4)GlcNAc(b1-3)Gal(b1-4)GlcNAc(b1-3)Gal(b1-4)GlcNAc(b1-3)Gal(b1-4)GlcNAc(b1-3)Gal(b1-4)GlcNAc(b1-2)[Gal(b1-4)GlcNAc(b1-3)Gal(b1-4)GlcNAc(b1-3)Gal(b1-4)GlcNAc(b1-3)Gal(b1-4)GlcNAc(b1-3)Gal(b1-4)GlcNAc(b1-6)]Man(a1-6)[Gal(b1-4)GlcNAc(b1-3)Gal(b1-4)GlcNAc(b1-3)Gal(b1-4)GlcNAc(b1-3)Gal(b1-4)GlcNAc(b1-3)Gal(b1-4)GlcNAc(b1-2)Man(a1-3)]Man(b1-4)GlcNAc(b1-4)[Fuc(a1-6)]GlcNAc", "in_short": "as §1"}, "[24]": {"target": "Gal4S(b1-4)GlcNAc", "in_short": "as §1"}, "[25]": {"target": "Gal6S(b1-3)GlcNAc6S", "in_short": "as §1"}, "[26]": {"target": "GalNAc(b1-4)GlcNAc(b1-3)GalNAc(b1-4)GlcNAc", "in_short": "as §1"}, "[27]": {"target": "GlcA(b1-6)Gal", "in_short": "as §1"}, "[28]": {"target": "GlcNAc(a1-4)Gal(b1-4)GlcNAc(b1-3)Gal(b1-4)GlcNAc(b1-3)Gal(b1-4)GlcNAc", "in_short": "as §1"}, "[29]": {"target": "GlcNAc(a1-4)Gal(b1-4)GlcNAc(b1-3)Gal(b1-4)[Fuc(a1-3)]GlcNAc(b1-3)Gal(b1-4)[Fuc(a1-3)]GlcNAc", "in_short": "as §1"}, "[30]": {"target": "GlcNAc(b1-3)Gal(b1-4)GlcNAc(b1-2)Man(a1-3)[GlcNAc(b1-3)Gal(b1-4)GlcNAc(b1-2)Man(a1-6)]Man(b1-4)GlcNAc(b1-4)GlcNAc", "in_short": "as §1"}}, "note": "Many of the other results were omitted from the sample, so the strongest signals are more common in it than they were.", "data": [{"binder": "B1", "values": [{"measurement": "glycan array binding signal (z-score)", "setting": "[1]", "value": 0.097}, {"measurement": "glycan array binding signal (z-score)", "setting": "[2]", "value": 3.71}, {"measurement": "glycan array binding signal (z-score)", "setting": "[3]", "value": 1.13}, {"measurement": "glycan array binding signal (z-score)", "setting": "[4]", "value": -0.42}, {"measurement": "glycan array binding signal (z-score)", "setting": "[5]", "value": 0.428}, {"measurement": "glycan array binding signal (z-score)", "setting": "[6]", "value": -0.393}, {"measurement": "glycan array binding signal (z-score)", "setting": "[7]", "value": -0.735}, {"measurement": "glycan array binding signal (z-score)", "setting": "[8]", "value": 2.25}, {"measurement": "glycan array binding signal (z-score)", "setting": "[9]", "value": -0.597}, {"measurement": "glycan array binding signal (z-score)", "setting": "[10]", "value": -0.564}, {"measurement": "glycan array binding signal (z-score)", "setting": "[11]", "value": -0.002}, {"measurement": "glycan array binding signal (z-score)", "setting": "[12]", "value": -0.276}, {"measurement": "glycan array binding signal (z-score)", "setting": "[13]", "value": 0.837}, {"measurement": "glycan array binding signal (z-score)", "setting": "[14]", "value": 0.508}, {"measurement": "glycan array binding signal (z-score)", "setting": "[15]", "value": 0.028}, {"measurement": "glycan array binding signal (z-score)", "setting": "[16]", "value": -0.082}, {"measurement": "glycan array binding signal (z-score)", "setting": "[17]", "value": 0.503}, {"measurement": "glycan array binding signal (z-score)", "setting": "[18]", "value": -0.69}, {"measurement": "glycan array binding signal (z-score)", "setting": "[19]", "value": -0.734}, {"measurement": "glycan array binding signal (z-score)", "setting": "[20]", "value": -0.515}, {"measurement": "glycan array binding signal (z-score)", "setting": "[21]", "value": 4.03}, {"measurement": "glycan array binding signal (z-score)", "setting": "[22]", "value": 5.93}, {"measurement": "glycan array binding signal (z-score)", "setting": "[23]", "value": 7.99}, {"measurement": "glycan array binding signal (z-score)", "setting": "[24]", "value": 3.32}, {"measurement": "glycan array binding signal (z-score)", "setting": "[25]", "value": -0.99}, {"measurement": "glycan array binding signal (z-score)", "setting": "[26]", "value": 2.09}, {"measurement": "glycan array binding signal (z-score)", "setting": "[27]", "value": -0.721}, {"measurement": "glycan array binding signal (z-score)", "setting": "[28]", "value": 3.48}, {"measurement": "glycan array binding signal (z-score)", "setting": "[29]", "value": 4.35}, {"measurement": "glycan array binding signal (z-score)", "setting": "[30]", "value": -0.474}]}]}
